According to ChEMBL document CHEMBL3433997, “St. Jude Leishmania screening dataset” (2016):

Target: Solute carrier family 2, facilitated glucose transporter member 1 (Homo sapiens) (UniProt P11166)
Assay: ST_JUDE_LEISH: Cytotoxicity at 2uM final concentration against transgenic Leishmania Mexicana promastigotes LmGLUT1 that are glucose transport deficient and complemented with the human glucose transporter GLUT1. Activity is measured by DNA content using SYBR green in vitro
Assay type: functional

Chain of Solute carrier family 2, facilitated glucose transporter member 1 (Homo sapiens) (P11166 whole entry): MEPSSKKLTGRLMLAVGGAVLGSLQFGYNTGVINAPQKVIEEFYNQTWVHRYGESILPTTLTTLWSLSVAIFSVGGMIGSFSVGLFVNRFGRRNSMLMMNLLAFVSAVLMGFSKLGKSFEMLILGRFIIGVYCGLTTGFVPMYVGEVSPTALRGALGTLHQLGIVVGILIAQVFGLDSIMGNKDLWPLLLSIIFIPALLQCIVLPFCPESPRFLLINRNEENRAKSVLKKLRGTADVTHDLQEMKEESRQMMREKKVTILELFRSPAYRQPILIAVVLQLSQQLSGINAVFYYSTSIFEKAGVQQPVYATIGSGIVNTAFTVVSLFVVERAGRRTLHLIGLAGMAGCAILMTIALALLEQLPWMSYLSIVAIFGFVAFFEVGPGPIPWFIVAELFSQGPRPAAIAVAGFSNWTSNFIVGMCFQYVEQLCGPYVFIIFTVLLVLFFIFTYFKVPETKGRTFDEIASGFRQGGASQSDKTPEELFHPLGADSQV

Compound | inhibition [%]
Cc1ccc(-n2cc(CNCC3CCN(CCO)CC3)c(-c3ccc(F)cc3)n2)cc1 | 85
Cc1cccc(OCC2CCN(c3ncc(C(=O)NC4CC4)cc3Cl)CC2)c1 | 0.26
COC(=O)c1cccc(CNCc2cccc(-c3cccc(-c4nc5cc(C(F)(F)F)ccc5[nH]4)c3)c2)c1 | -1.41
O=c1ccc2ccc(F)c3c2n1CC3CN1CCC(NCc2cccc(-c3cccs3)c2)CC1 (stereo not given) | 6.55
COc1c(C2CCN(CCCCNC(=O)c3noc(-c4ccc(C#N)cc4)n3)CC2)ccc2c1CCCC2 | 2.99
Fc1cccc(Cn2ncc3cc(Nc4ncnc5sc(C#Cc6ncc[nH]6)cc45)ccc32)c1 | -0.74
O=C(CNc1ccncc1)c1c[nH]c2ccccc12 | 0.52
CN1CCN(c2cccc(-c3nnc(-c4ccc(OCC(=O)NCc5cccc(C(F)(F)F)c5)c([N+](=O)[O-])c4)o3)c2)CC1 | 8.88
CC(=O)Nc1cccc(NC(=O)CSc2ccc(-c3nc4ccccc4[nH]3)cn2)c1 | 0.84
O=C(Nc1ccccc1Cl)N(Cc1cc(Cl)cc(Cl)c1)CC(O)COc1ccc(Cl)c(F)c1 (stereo not given) | 2.94
O=C(Nc1ccccc1)N(Cc1cccc(-c2ccc(CNCCc3ccccc3)cc2)c1)C1CCN(Cc2ccccc2)CC1 | 0.46
CCc1cc2c3c(N)nc(N)nc3ccc2n1CC | 40.4
N#Cc1ccc(-c2ccc(C(=O)NCCCCN3CCC(c4cn(CCO)c5ccccc45)CC3)cc2)cc1 | -0.57
CCn1cnc2c(N3CCCC3=O)cc(C(=O)N[C@@H](Cc3ccccc3)[C@H](O)CNC3CCCCC3)cc21 | 2
COc1ccc(-c2nc(-c3ccc([N+](=O)[O-])cc3)no2)cc1OC | 1.91
Cc1cccc2nc(-c3ccc(-c4cccc(NC(=O)Nc5cccc(C#N)c5)c4)cc3)[nH]c12 | 0.79
O=C(/C=C/c1ccccc1O)NCCCCCN1CCC(c2c[nH]c3ccccc23)CC1 | 3.82
Cc1ccc(NC(=O)NCCCCCN2CCC(c3c[nH]c4ccccc34)CC2)cc1I | 3.96
Cc1ccc(C(=O)N2CCc3cc4nccc(N5CCN6CCC[C@H]6C5)c4cc32)cc1 | 1.81
Cc1cccc2nc(C3CCN(CC4CCN(C(=O)/C=C/c5ccc(Cl)c(Cl)c5)CC4)CC3)[nH]c12 | 10.9

Compound | inhibition [%]
CC(C)(C)c1ccc(NC(=O)c2cccc(CN3CCCN(Cc4cccc(C#N)c4)CC3)c2)cc1 | 5.1
CCC(C)OC(=O)C1=C(C)NC2=C(C(=O)CC(c3ccc(OC)c(OC)c3)C2)C1c1ccc(C)o1 (stereo not given) | 2.36
COc1cccc(OC)c1OCCCOc1c(C)nc(N)nc1N | 0.61
Cc1nc(-c2nc(N3CCC(O)CC3)ncc2-c2ccsc2)sc1C | -1.86
Cc1cc(Nc2cccc(C(F)(F)F)c2)nc2ccc(NC(=O)c3ccc(=O)[nH]c3)cc12 | -0.79
Cc1onc(-c2ccccc2)c1-c1nc(NCCC(c2ccccc2)c2ccccc2)no1 | 9.17
NCC1CCCN1Cc1cccc(-c2ccc(-c3nc4cc(C(F)(F)F)ccc4[nH]3)cc2)c1 (stereo not given) | 0.06
COc1cc(Nc2ccnc3cc(-c4nccs4)ccc23)ccc1OCCCc1nc2ccccc2[nH]1 | 3.6
c1ccc(CN2CCC(NCc3ccc(-c4ccc(CNC5CCCC5)cc4)cc3)CC2)cc1 | 1.73
Cn1c(=O)c2nc(-c3ccc(Cl)cc3)nnc2n(CCCC#N)c1=O | 7.35
O=C(NCCCCCCNCc1ccc(-c2ccccc2)cc1)Nc1ccc(Cl)c(Cl)c1 | 1.38
CC(C)N(Cc1cnc2nc(N)nc(N)c2n1)c1ccc(Cl)c(Cl)c1 | 1.77
O=C(NC1CCN(Cc2ccc3c(c2)OCCO3)CC1)c1ccc(-c2cccc(Cl)c2)s1 | 5.55
Cc1cccc2nc(-c3cccc(-c4ccc(CNCc5cccc(N)c5)cc4)c3)[nH]c12 | -2.78
CCCN(CCCCCCNCCc1ccc(Cl)cc1)CCc1ccc(O)c(O)c1 | -4.9
COc1ccc(F)cc1-c1ccccc1CNC(=O)CN(C)S(=O)(=O)c1cc(C)cc(Cl)c1C | 1.17
Cn1nccc1C(=O)NCCNCc1cccc(-c2csc(-c3nc4ccccc4[nH]3)c2)c1 | 9.15
O=C(/C=C/c1ccc2ccccc2c1)NCCCCCN1CCC(c2c[nH]c3ccccc23)CC1 | 3.34
O=C(NCCCCN1CCC(C(c2ccccc2)c2ccccc2)CC1)c1ccc(NC(=O)c2ccc(Cl)cc2)cc1 | -0.78
CC(C)c1ccc(CN2CCC(NC(=O)c3ccc(-c4cccc(Cl)c4)s3)CC2)cc1 | 5.24

Target: Hexose transporter 1 (Plasmodium falciparum) (UniProt O97467)
Assay: ST_JUDE_LEISH: Cytotoxicity at 2uM final concentration against transgenic Leishmania Mexicana promastigotes LmPfHT that are glucose transport deficient and complemented with the Plasmodium falciparum hexose transporter. Activity is measured by DNA content using SYBR green in vitro
Assay type: functional

Compound | inhibition [%]
Cc1ccc(-n2cc(CNCC3CCN(CCO)CC3)c(-c3ccc(F)cc3)n2)cc1 | 2.77
Cc1cccc(OCC2CCN(c3ncc(C(=O)NC4CC4)cc3Cl)CC2)c1 | 5.86
COC(=O)c1cccc(CNCc2cccc(-c3cccc(-c4nc5cc(C(F)(F)F)ccc5[nH]4)c3)c2)c1 | -2.35
O=c1ccc2ccc(F)c3c2n1CC3CN1CCC(NCc2cccc(-c3cccs3)c2)CC1 (stereo not given) | 8.34
COc1c(C2CCN(CCCCNC(=O)c3noc(-c4ccc(C#N)cc4)n3)CC2)ccc2c1CCCC2 | 1.9
Fc1cccc(Cn2ncc3cc(Nc4ncnc5sc(C#Cc6ncc[nH]6)cc45)ccc32)c1 | 1.74
O=C(CNc1ccncc1)c1c[nH]c2ccccc12 | 2.3
CN1CCN(c2cccc(-c3nnc(-c4ccc(OCC(=O)NCc5cccc(C(F)(F)F)c5)c([N+](=O)[O-])c4)o3)c2)CC1 | 8.11
CC(=O)Nc1cccc(NC(=O)CSc2ccc(-c3nc4ccccc4[nH]3)cn2)c1 | -0.63
O=C(Nc1ccccc1Cl)N(Cc1cc(Cl)cc(Cl)c1)CC(O)COc1ccc(Cl)c(F)c1 (stereo not given) | 2.72
O=C(Nc1ccccc1)N(Cc1cccc(-c2ccc(CNCCc3ccccc3)cc2)c1)C1CCN(Cc2ccccc2)CC1 | -0.56
CCc1cc2c3c(N)nc(N)nc3ccc2n1CC | 58
N#Cc1ccc(-c2ccc(C(=O)NCCCCN3CCC(c4cn(CCO)c5ccccc45)CC3)cc2)cc1 | -0.13
CCn1cnc2c(N3CCCC3=O)cc(C(=O)N[C@@H](Cc3ccccc3)[C@H](O)CNC3CCCCC3)cc21 | 1.91
COc1ccc(-c2nc(-c3ccc([N+](=O)[O-])cc3)no2)cc1OC | 2.39
Cc1cccc2nc(-c3ccc(-c4cccc(NC(=O)Nc5cccc(C#N)c5)c4)cc3)[nH]c12 | -0.19
O=C(/C=C/c1ccccc1O)NCCCCCN1CCC(c2c[nH]c3ccccc23)CC1 | 2.03
Cc1ccc(NC(=O)NCCCCCN2CCC(c3c[nH]c4ccccc34)CC2)cc1I | 3.64
Cc1ccc(C(=O)N2CCc3cc4nccc(N5CCN6CCC[C@H]6C5)c4cc32)cc1 | 0.6
Cc1cccc2nc(C3CCN(CC4CCN(C(=O)/C=C/c5ccc(Cl)c(Cl)c5)CC4)CC3)[nH]c12 | 11.5

Compound | inhibition [%]
CC(C)(C)c1ccc(NC(=O)c2cccc(CN3CCCN(Cc4cccc(C#N)c4)CC3)c2)cc1 | 1.26
CCC(C)OC(=O)C1=C(C)NC2=C(C(=O)CC(c3ccc(OC)c(OC)c3)C2)C1c1ccc(C)o1 (stereo not given) | 8.1
COc1cccc(OC)c1OCCCOc1c(C)nc(N)nc1N | 1.79
Cc1nc(-c2nc(N3CCC(O)CC3)ncc2-c2ccsc2)sc1C | -1.39
Cc1cc(Nc2cccc(C(F)(F)F)c2)nc2ccc(NC(=O)c3ccc(=O)[nH]c3)cc12 | -0.69
Cc1onc(-c2ccccc2)c1-c1nc(NCCC(c2ccccc2)c2ccccc2)no1 | 9.89
NCC1CCCN1Cc1cccc(-c2ccc(-c3nc4cc(C(F)(F)F)ccc4[nH]3)cc2)c1 (stereo not given) | 0.65
COc1cc(Nc2ccnc3cc(-c4nccs4)ccc23)ccc1OCCCc1nc2ccccc2[nH]1 | 4.2
c1ccc(CN2CCC(NCc3ccc(-c4ccc(CNC5CCCC5)cc4)cc3)CC2)cc1 | 1.09
Cn1c(=O)c2nc(-c3ccc(Cl)cc3)nnc2n(CCCC#N)c1=O | 7.41
O=C(NCCCCCCNCc1ccc(-c2ccccc2)cc1)Nc1ccc(Cl)c(Cl)c1 | 0.96
CC(C)N(Cc1cnc2nc(N)nc(N)c2n1)c1ccc(Cl)c(Cl)c1 | 1.12
O=C(NC1CCN(Cc2ccc3c(c2)OCCO3)CC1)c1ccc(-c2cccc(Cl)c2)s1 | 5.55
Cc1cccc2nc(-c3cccc(-c4ccc(CNCc5cccc(N)c5)cc4)c3)[nH]c12 | -1.49
CCCN(CCCCCCNCCc1ccc(Cl)cc1)CCc1ccc(O)c(O)c1 | -1.72
COc1ccc(F)cc1-c1ccccc1CNC(=O)CN(C)S(=O)(=O)c1cc(C)cc(Cl)c1C | 1.94
Cn1nccc1C(=O)NCCNCc1cccc(-c2csc(-c3nc4ccccc4[nH]3)c2)c1 | 8.22
O=C(/C=C/c1ccc2ccccc2c1)NCCCCCN1CCC(c2c[nH]c3ccccc23)CC1 | 5.66
O=C(NCCCCN1CCC(C(c2ccccc2)c2ccccc2)CC1)c1ccc(NC(=O)c2ccc(Cl)cc2)cc1 | -0.4
CC(C)c1ccc(CN2CCC(NC(=O)c3ccc(-c4cccc(Cl)c4)s3)CC2)cc1 | 4.2
